Screens as filed in PubChem.
The list is not random: actives were taken first. Their share in the collection is about 6.2%.
FMDV antiviral: foot and mouth disease virus antiviral activity. Potency, µM (highest dose often 57.9 µM), for the others: top-dose activity change, negative = inhibition, hits mostly inhibitors. hit rate 1.2% among 410,000. FMDV antiviral cell-based qHTS; calls by dose curve; tested in HEK293T cells; note: read-out not given here; potency is the fitted concentration of half-maximal effect; nearly all actives have a fitted effect of over 45% in size
HCMV inh: blocks human cytomegalovirus replication. AID 1259415. HFF cells, HCMV-luciferase reporter, 72 h; active compounds read low. hit rate 4.5% among 410,000. activity change, negative = inhibition, % at 57.5 µM; in the data active = activity change below about -60%; inconclusive = no clear call, values can overlap the other calls; inactive = above about -39%
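Screen run at 2 compound doses on HFFs infected with reporter HCMV, MOI 1 PFU/cell. Luciferase activity from cell lysates at 72 h post infection gave inhibition relative to buffer-only and Salinomycin wells.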
Lassa entry inh: inhibitors of Lassa virus binding or cell entry | hit rate 1.2% among 300,000 | Potency, µM (highest dose often 37.9 µM), for the others: top-dose activity change, negative = inhibition, hits mostly inhibitors | Lassa virus pseudotype entry inhibition, cell reporter | AID 540256; calls by dose curve; tested in HEK293 cells; note: potency is the fitted concentration of half-maximal effect; nearly all actives have a fitted effect of over 50% in size
MARV entry inh: Marburg virus entry inhibition; Marburg virus pseudotyped entry inhibition, cell reporter; Potency, µM (highest dose often 37.8 µM), without a hit: at the highest dose activity change, negative = inhibition, actives largely listed as inhibitors; hit rate 1.8% among 300,000; calls by dose curve; tested in HEK293 cells; note: potency is the fitted concentration of half-maximal effect
Starred values were filed as active, the others as inactive; ? = inconclusive; nt = no result given; ! = a repeat was not active; [ ] = another dose, or the depositor's remark. % is set by controls: 0 for no effect and ±100 for the full control effect.

SMILES | FMDV antiviral | HCMV inh | Lassa entry inh | MARV entry inh
C[C@@H]1CC=C[C@H]2[C@H]1C(=O)N(Cc1ccccc1)[C@H]2c1ccc(C(F)(F)F)cc1 | ? | -26 | nt | nt
CCn1cc(S(=O)(=O)NC2CCCCC2)cn1 | 10% | -60* | ? | -24%[46.1 µM]
CCCCC1C(=O)N(c2ccccc2)N(c2ccccc2)C1=O | 0% | ? | 2% | ?
CCOC(=O)c1ccc(CC2S/C(=C(\C#N)C(C)=O)NC2=O)cc1 (centres undefined) | 63% | 119 | ? | ?
COc1cccc(/C=N/Nc2nn3cnnc3c3ccccc23)c1O | 2% | -29 | -11% | ?
Cc1ccc(Cl)cc1N1CCN(C(c2cccnc2)c2nnnn2C2CCCCC2)CC1 (centres undefined) | nt | -39 | ? | 15µM*!
Cc1cccc(NC(=O)C2CCN(S(C)(=O)=O)CC2)c1C | -6% | 35 | -10%[46.1 µM] | 4%[46.1 µM]
CN(C)S(=O)(=O)c1ccc(C(=O)Nc2ccnn2C2CCCCC2)cc1 | 28µM* | -8 | -16% | ?
Cc1c(CCC(=O)NCCc2ccccc2)c(=O)oc2cc(O)ccc12 | -3% | -3 | ? | 17%[46.1 µM]
N#Cc1cc2c(nc1SCC(=O)Nc1ccc(OC(F)(F)F)cc1)C1CCN2CC1 | -42% | -72* | -29%[46.1 µM] | nt
CCOC(=O)N1CCN(C(=O)c2ccc(N3C(=O)CCC3=O)cc2)CC1 | 22% | 15 | 18% | -5%
Cc1ccc(S(=O)(=O)NCc2ccc(N3CCN(C(=O)OC(C)(C)C)CC3)cc2)cc1 | 28µM* | -68* | -15%[46.1 µM] | -13%[46.1 µM]
Cc1ccccc1CN1CCN(C/C=C/c2ccccc2)CC1 | nt | nt | 0% | ?
Cc1cc(C)cc(NC(=O)NCc2c(-n3cccc3)sc3c2CCCC3)c1 | -7% | 4 | -11%[46.1 µM] | ?
COc1cccc(-n2c(C)nnc2SCC#N)c1 | -16% | 53 | 12% | 5%
Cc1cccc2[nH]c3c(N4CCC5(CC4)OCCO5)ncnc3c12 | 40µM* | -16 | -23% | ?
c1ccc(C(CN2CCOCC2)c2ccccc2)cc1 | 4% | 40 | -2% | 20%
FC(F)(F)c1cccc(NC(=S)NCc2ccccc2)c1 | 1% | -73* | ? | 0%
CCOc1cccc2sc(N(CCCN(C)C)C(=O)c3ccc(S(=O)(=O)N4CCc5ccccc5C4)cc3)nc12 | 0% | -68* | nt | nt
Cc1ccc(-c2ccc(=O)n(Cc3ccc(F)cc3)n2)cc1 | -23% | -63*! | -2%[46.1 µM] | 0%[46.1 µM]
CC(OC(=O)c1cc(S(=O)(=O)N2CCOCC2)ccc1F)C(=O)NC1CCCCC1C (centres undefined) | -27% | -13 | -24% | ?
COc1cc(-c2nc(-c3cccc(C(F)(F)F)c3)no2)cc(OC)c1OC | ? | -13 | -18% | ?
Cc1ccc(-c2nnn(CC(=O)N(c3cnc4ccccc4c3)C(C(=O)NC3CCCC3)c3ccncc3)n2)o1 (centres undefined) | -7% | -29 | ? | ?
Cc1ccc(-c2nc3ccccc3c(=O)n2CCN2CCOCC2)cc1 | 11% | 50 | 1% | ?
CC(C)N(Cc1nccn1C)C(=O)c1cc(COc2ccc3ncccc3c2)on1 | -6% | -71* | ? | -22%[46.1 µM]
SMILES | FMDV antiviral | HCMV inh | Lassa entry inh | MARV entry inh
NC(=O)C1CCN(C2=C(Cl)C(=O)c3ccccc3C2=O)CC1 | 22µM* | 79 | ? | ?
Cc1ccc(NC(=O)CSc2nc(N)c3c4c(sc3n2)CSC(C)(C)C4)cc1 | ? | 33 | 21µM* | ?
Cc1ccc(NC(=O)c2cc(S(=O)(=O)N3CCOCC3)c(Br)s2)cc1 | ? | -39 | 10µM* | -25%
Cc1ccc(S(=O)(=O)NC(=O)ON=Cc2ccc3c(c2)OCO3)cc1 | nt | -98* | nt | nt
O=C(NCc1ccc2c(c1)OCO2)C1CCN(S(=O)(=O)N2CCOCC2)CC1 | -5% | -15 | 8% | 13%
Cc1ccc(NC(=O)O/N=C/c2c(C)nn(C(C)(C)C)c2C)cc1Cl | 0.013µM* | -86* | ? | ?
C[C@H]1[C@@H](NS(=O)(=O)c2ccc(F)cc2)CC[C@@]23CCCN2C(=O)CCC[C@@H]13 | nt | 16 | nt | nt
CCC(Oc1ccccc1)C(=O)Nc1cc(-c2ccccc2F)nn1-c1ccccc1 (centres undefined) | ? | 9 | 0%[46.1 µM] | nt
CC(=O)Nc1cccc(C(=O)/C=C/c2ccc(/C=C/C(=O)c3cccc(NC(C)=O)c3)cc2)c1 | nt | -88* | nt | nt
Cc1ccc2[nH]cc(/C=C/c3cc[n+](C)cc3)c2c1 | -11% | -100* | ? | 5µM*
Cc1cc(C)c(C(=O)OCC(=O)NCc2cccs2)c(C)c1 | -5% | -36 | ? | -10%[46.1 µM]
CC(C)N=c1scc(-c2cccs2)n1/N=C/c1ccc(O)c(O)c1O | -21% | ? | ? | ?
O=c1[nH]c(CN2CCN(Cc3ccccc3)CC2)nc2scc(-c3ccccc3)c12 | -6% | 14 | ? | -21%[46.1 µM]
CCN1CCN(C(c2ccccc2Cl)c2c(O)cc(C)n(CCOC)c2=O)CC1 (centres undefined) | -19% | 0 | -2%[46.1 µM] | nt
Cc1ccc(N(C(=O)c2csnn2)C(C(=O)NC2CCCCC2)c2ccco2)cc1 (centres undefined) | -3% | -62* | ? | ?
CC1(C)N=C(N)N=C(N)N1c1cccc(C(=O)O)c1 | ? | ? | 28% | 30%
CCC(C(=O)N/N=C/c1cccnc1)c1ccccc1 (centres undefined) | 31% | 21 | 26%[46.1 µM] | 15%[46.1 µM]
c1ccc(Nc2nc(-c3ccccc3)ns2)cc1 | 3% | 141 | ? | 10µM*
O=c1oc2ccc(Cl)cc2cc1-c1nnc(Nc2cccc(C(F)(F)F)c2)s1 | -17% | -64* | 11% | -1%
N#Cc1cc2c(nc1SCC(=O)N1CCOCC1)CCCCC2 | nt | -77* | ? | -29%
CC(=O)Nc1ccc(NC(=O)COC(=O)C2c3ccccc3Oc3ccccc32)cc1 | 0% | -19 | ? | 4%[46.1 µM]
Cc1ccc(S(=O)(=O)N2CCOCC2)cc1C(=O)Nc1nc(-c2cccnc2)cs1 | nt | -16 | 0% | 6%
Cc1ccc(CN(C)C(=O)c2cccc(S(=O)(=O)N3CCN(c4ccccc4)CC3)c2)cc1 | ? | -39 | ? | ?
C[C@@H](Oc1ccccc1)c1nnn(Cc2ccccc2)c1-c1c([C@@H](C)Oc2ccccc2)nnn1Cc1ccccc1 | -20% | -72* | nt | nt
NC(=S)N/N=C/c1ccccc1 | -9% | -36 | 6% | 3%
SMILES | FMDV antiviral | HCMV inh | Lassa entry inh | MARV entry inh
CC(=O)OC1CC(OC2C(O)CC(OC3C(O)CC(OC4CCC5(C)C(CCC6C5CCC5(C)C(C7=CC(=O)OC7)C(O)CC65O)C4)OC3C)OC2C)OC(C)C1OC1OC(CO)C(O)C(O)C1O (centres undefined) | ? | -101* | ? | 0.18µM*
CCOc1ccccc1NC(=O)C(C)Sc1cc(-c2ccccc2)nc(C)n1 (centres undefined) | -20% | 16 | -13%[46.1 µM] | -22%[46.1 µM]
CCC(NC(=O)Nc1nnc(C(F)(F)F)s1)(C(F)(F)F)C(F)(F)F | ? | -105* | 7.1µM* | 2.5µM*
O=C(Nc1nccs1)C1CCN(S(=O)(=O)c2cccs2)CC1 | -24% | -28 | 1% | -23%
O=C(c1ccc2nc[nH]c2c1)N1CCN(c2ncc(C(F)(F)F)cc2Cl)CC1 | ? | -70* | -24% | -29%
CC1CC(C)CC(C)C(O)C(C#N)=CC=CCC(C2CCCC2C(=O)O)OC(=O)CC(O)C(C)C1 (centres undefined) | ? | -97* | 1.4µM* | 0.45µM*
C=Cc1ccc(Cn2c(C(=O)O)c(CNCc3ccc(F)cc3)c3ccc(C)cc32)cc1 | ? | -91* | ? | nt
O=C(Nc1ccc(-c2nc3ccc(NC(=O)c4cccs4)cc3[nH]2)cc1)c1cccs1 | ? | -84* | ? | ?
